Potency data for three compounds are collected here from PubChem BioAssay (NCATS).

SMILES strings stand for the structures. Inconclusive results are not listed. The source made the active and inactive calls. Calls follow the shape of the dose curve; as a rule, active = well fitted inhibition curve with a large enough effect; inconclusive = small, poorly fitted or top-dose-only effect; inactive = flat fitted curve, though single readings scatter.

Holding throughout (assay): qHTS profiling for inhibitors of Plasmodium falciparum proliferation (AID 504749); also: nearly all actives have a fitted effect of over 60% in size
One experiment relates to CP268. The following applies: P. falciparum in erythrocytes, SYBR Green DNA, 72 h; series mostly up to 28.7 µM. The method, boiled down: (§1)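 SYBR Green fluorescence (ex 485 nm, em 535 nm) reports parasite DNA after 72 h compound exposure of infected red cells at 0.3% parasitemia, 2.5% hematocrit; signal normalized to 0.29 uM artemisinin and vehicle wells.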
The next experiment deals with CP291. Conditions: P. falciparum in erythrocytes, SYBR Green DNA, 72 h; series mostly up to 28.7 µM. The method, boiled down:
as §1

For the next experiment, the system named is CP315. Conditions: P. falciparum in erythrocytes, SYBR Green DNA, 72 h; series mostly up to 28.7 µM. The method in brief:
as §1

The test system of a further experiment is CP325. The following applies: P. falciparum in erythrocytes, SYBR Green DNA, 72 h; series mostly up to 28.7 µM. The method, boiled down:
as §1

A further experiment relates to CP329. Conditions: P. falciparum in erythrocytes, SYBR Green DNA, 72 h; series mostly up to 28.7 µM. The method, boiled down:
as §1

Another experiment has as its system DIV14. The following applies: P. falciparum in erythrocytes, SYBR Green DNA, 72 h; series mostly up to 28.7 µM. The method, boiled down: as §1
Another experiment relates to DIV17. The following applies: P. falciparum in erythrocytes, SYBR Green DNA, 72 h; series mostly up to 28.7 µM. The method, boiled down:
as §1

In another experiment the test system is Dd2. The following applies: P. falciparum in erythrocytes, SYBR Green DNA, 72 h; series mostly up to 28.7 µM. The method in brief: as §1
The next experiment concerns GB4. The following applies: P. falciparum in erythrocytes, SYBR Green DNA, 72 h; series mostly up to 28.7 µM. The method in brief: as §1
The subject of a further experiment is CP269. Conditions: P. falciparum in erythrocytes, SYBR Green DNA, 72 h; series mostly up to 28.7 µM. The method in brief:
as §1

Another experiment concerns CP286. Conditions: P. falciparum in erythrocytes, SYBR Green DNA, 72 h; series mostly up to 28.7 µM. The method in brief:
as §1

A further experiment deals with CP297. Conditions: P. falciparum in erythrocytes, SYBR Green DNA, 72 h; series mostly up to 28.7 µM. The method in brief:
as §1

A further experiment deals with CP305. The following applies: P. falciparum in erythrocytes, SYBR Green DNA, 72 h; series mostly up to 28.7 µM. The method in brief: as §1
For the next experiment, the system named is DFO2036. The following applies: P. falciparum in erythrocytes, SYBR Green DNA, 72 h; series mostly up to 28.7 µM. The method in brief: as §1
A further experiment concerns DIV30. The following applies: P. falciparum in erythrocytes, SYBR Green DNA, 72 h; series mostly up to 28.7 µM. The method in brief:
as §1

The test system of a further experiment is ECU. The following applies: P. falciparum in erythrocytes, SYBR Green DNA, 72 h; series mostly up to 28.7 µM. The method, boiled down:
as §1

For another experiment, the system named is FAB9. The following applies: P. falciparum in erythrocytes, SYBR Green DNA, 72 h; series mostly up to 28.7 µM. The method, boiled down:
as §1

Another experiment deals with HB3. Conditions: P. falciparum in erythrocytes, SYBR Green DNA, 72 h; series mostly up to 28.7 µM. The method in brief: as §1
Another experiment concerns ICS. Conditions: P. falciparum in erythrocytes, SYBR Green DNA, 72 h; series mostly up to 28.7 µM. The method in brief:
as §1

The test system of another experiment is CP335. The following applies: P. falciparum in erythrocytes, SYBR Green DNA, 72 h. The method in brief:
as §1
Potency is read from the fitted curve at half-maximal effect.

Turning to `COC1C(OC(=O)/C=C/C=C/C=C/C=C/C(=O)O)CCC2(CO2)C1C1(C)OC1CC=C(C)C` (configuration not stated), the Potency is 3380 nM (active) in the experiment with CP268; 8490 nM (active) with CP291; 1690 nM (active) with CP315; 7570 nM (active) in the experiment with CP325; 601 nM (active) in the experiment on CP329; 379 nM (active) in the experiment with DIV14. Besides, the figures for the Potency with DIV17, in the experiment with Dd2 and with GB4 were 5360 nM (active), 39.8 nM (active) and 1690 nM (active), respectively.

Turning to `CCCOc1ccc2nc(NC(=O)OC)sc2c1`, the Potency result in the experiment on CP268, in the experiment on CP269, in the experiment on CP286, with CP291, in the experiment with CP297 and with CP305 was “inactive” each time. The Potency entry with CP315, in the experiment on CP325, with CP329, in the experiment with DFO2036, with DIV14 and in the experiment on DIV17 was “inactive” each time. In addition, the Potency entry in the experiment with DIV30, in the experiment with Dd2, with ECU, with FAB9, with GB4 and in the experiment on HB3 was “inactive” throughout. Moreover, the Potency entry in the experiment on ICS is “inactive”.

In the case of `C=CCNC1=C2C[C@@H](C)C[C@H](OC)[C@H](O)[C@@H](C)/C=C(\C)[C@H](OC(N)=O)[C@@H](OC)/C=C\C=C(/C)C(=O)NC(=CC1=O)C2=O`, the Potency in the experiment on CP268 is 5360 nM (active); with CP269 it was 1690 nM (active); in the experiment with CP286, 3550 nM (active); with CP291, 4260 nM (active); in the experiment on CP297, 1690 nM (active); in the experiment on CP305 it was 4780 nM (active). Further, the Potency with CP315 was 3790 nM (active); in the experiment on CP325, 4260 nM (active); in the experiment with CP329, 4260 nM (active); in the experiment on CP335 it was 1690 nM (active); with DFO2036, 2000 nM (active); in the experiment with DIV14 it was 1510 nM (active). The Potency with DIV17 was 1200 nM (active); with DIV30 it was 1690 nM (active); with ECU, 1000 nM (active); with FAB9, 11200 nM (active); in the experiment on GB4 it was 1510 nM (active); in the experiment with HB3 it was 2000 nM (active). Moreover, the Potency in the experiment with ICS is 708 nM (active).
